Compound activity as filed in PubChem BioAssay.
Sampled rows, rich in hits. Any-hit rate of the full collection: about 3.1%.
HIF-2a inh: HIF-2a reporter inhibitors, primary screen, luminescence, 786-0 RCC cells. 786-0 RCC cells HIF-2a reporter, luciferase luminescence, overnight. actives 0.72% (n = 360,000). inhibition, % at 18.8 µM;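 active = inhibition of the luminescence signal of 40% or more relative to plate controls, in a single-dose primary screen at 18.75 µM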
Peg3 prom inh: Peg3 promoter-driven luciferase inhibitors, primary screen, cell-based, HeLa, luciferase luminescence. HeLa PEG-Prom luciferase reporter, overnight. inhibition, % at 20 µM. actives 1.7% (n = 360,000);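 active = inhibition of at least 50% at 20 µM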
PPC-1+TRAIL kill: compounds killing PPC-1 cancer cells with TRAIL present, primary screen, TRAIL potentiator project, ATPLite luminescence, uHTS | cell killing (% activity), % at 4 µM or 5 µM | actives 0.41% (n = 220,000) | PPC-1 cells + TRAIL, ATPLite viability luminescence;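 active = cell killing above 50% in the first pass at 4 µM, then a duplicate retest at 5 µM averaging 50% or more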
CF NFkB block: inhibitors of PAF-induced NF-kB signaling, primary screen, cell-based, GFP fluorescence, uHTS; KKLEB NF-kB-GFP reporter, GFP fluorescence overnight; inhibition, % at 5 µM; actives 0.86% (n = 360,000); AID 588850, 2011;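 active = at least 50% inhibition at 5 µM, scaled per plate between neutral and stimulator controls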;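 note: PAF is a Pseudomonas aeruginosa culture filtrate used as stimulus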
KKLEB cytotox: cytotoxicity in KKLEB CF airway cells, primary screen, cytotoxicity control for CF NF-kB inhibitor project, cell-based, uHTS, fluorescence assay plates; AID 602141, 2011; actives 0.36% (n = 360,000); KKLEB CF airway cells viability, ATPlite luminescence, overnight; stronger effect = lower value; cells stimulated with P. aeruginosa culture filtrate; activity change (cytotoxicity), % at 5 µM;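 active = corrected activity change at or below -50% at 5 µM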
TRAIL sens C8: viability loss with TRAIL in NB7+C8 cells, primary screen, TRAIL sensitizer project, cell-based, ATPlite luminescence | inhibition (viability loss, TRAIL sensitization), % at 10 µM | actives 1% (n = 360,000) | AID 624354, 2012;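 active = compounds causing at least 50% loss of cell viability in the single-dose screen, relative to plate controls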
A number is an active result; . = inactive; / = no result shown.

SMILES	HIF-2a inh	Peg3 prom inh	PPC-1+TRAIL kill	CF NFkB block	KKLEB cytotox	TRAIL sens C8
CCOc1cc(/C=C2\COc3ccccc3C2=O)ccc1OCC(=O)N(C)C	.	62.1	/	.	.	.
CC(C)c1csc(CN2CCC(C(=O)Nc3cccc(-c4ccco4)c3)CC2)n1	.	.	/	.	.	.
O=C(NCc1ccccc1OC(F)(F)F)C1CCC(=O)N(C2CC2)C1 (stereo not drawn)	.	.	/	.	.	.
COc1ccc(C(=O)/C=C/c2ccc(OC)c(Cn3nnc4ccccc43)c2)cc1	.	52	.	.	.	.
CCOc1cc(CNCCO)cc(Br)c1OCc1ccc(Cl)cc1	.	101	.	.	.	.
CSc1ncc(Cl)c(C(=O)Nc2ccc(S(=O)(=O)Nc3nccc(C)n3)cc2)n1	.	.	/	.	.	.
S=C(Nc1ccc(Cl)cc1)c1nc2ccccc2s1	.	.	.	.	.	.
O=C(N/N=C/c1ccccc1C(=O)O)c1cccc(S(=O)(=O)N2CCOCC2)c1	.	.	/	.	.	.
c1c2c(cc3sc(N4CCCCC4)nc13)OCO2	.	.	.	.	.	47
CCn1nc(C)c(CN2CCC(n3nccc3NC(=O)Cc3ccccc3)CC2)c1C	.	.	/	.	.	.
CCCCCCCCN1C(=O)[C@H](CC(=O)NCc2cccc(C(F)(F)F)c2)C[C@@]2(C(=O)OCC)CCCC=C12	.	/	/	/	/	.
Cc1cc(NC(=O)CN2C(=O)NC(c3ccccc3)(c3ccc(C)c(C)c3)C2=O)no1 (stereo not drawn)	.	.	/	.	.	.
CC(C)c1ccc2oc(=O)cc(CN3CCCCC3)c2c1	.	.	/	.	.	.
Cc1ccc(C)c(OCCC(=O)Nc2cccc(S(=O)(=O)N3CCCCC3)c2)c1	.	.	/	.	.	.
CC(C)C[C@H]1CN([C@@H](CC(C)C)CN2CCCC2CN2C(=S)NC[C@@H]2Cc2ccc(O)cc2)C(=S)N1CC1CCCCCC1 (stereo partly drawn)	.	91	/	.	.	.
COC(=O)c1ccc(-c2nc3ccccc3[nH]2)cc1	.	.	.	.	.	82
CN(C)c1ccc(/C=N/N=C2/NC(=O)/C(=C/c3ccc([N+](=O)[O-])cc3)S2)cc1	.	.	54	.	.	87
O=C(Cc1ccccc1)N/N=C/c1cc(Br)cc(Br)c1O	.	54	/	.	.	.
S=C(Nc1ccc(Br)cc1Cl)N1CCN(c2ccccn2)CC1	.	.	/	.	.	.
O=[N+]([O-])c1cccc(-c2csc(N/N=C/c3cccc(O)c3)n2)c1	.	102	.	.	.	.
Cc1ccc(-c2nn3c(C)nnc3c3ccccc23)cc1S(=O)(=O)NCCN1CCOCC1	.	.	.	.	.	.
CC(C)CN1CCN(C(=O)COC(=O)c2ccc(S(C)(=O)=O)c([N+](=O)[O-])c2)CC1	94	97	/	79	.	.
CC(C)n1cc(CN2CCCC(C(=O)Nc3cccc(-c4cc5ccccc5[nH]4)c3)C2)cn1 (stereo not drawn)	.	97	/	.	.	.
Cc1cc(O)c(Sc2ncn[nH]2)cc1NS(=O)(=O)c1ccc(Cl)cc1	.	.	/	.	.	.
CCOC(=O)c1c(NC(=O)COc2ccccc2)sc2c1CC(C)(C)NC2(C)C	.	74.7	.	.	.	.
SMILES	HIF-2a inh	Peg3 prom inh	PPC-1+TRAIL kill	CF NFkB block	KKLEB cytotox	TRAIL sens C8
CCOC(=O)Cc1csc(NC(=O)C(NC(=O)C2CCC(C)CC2)C(C)C)n1 (stereo not drawn)	.	.	/	.	.	.
CC#CCN1c2ccccc2[C@]23C[C@@H](C(=O)OC)N(C(=O)C4CCC4)C2=NC(C(=O)OC)=C(C(=O)OC)[C@H]13	.	75	.	.	.	.
COc1ccc(OC(=O)N2C/C(=C/c3ccccc3)C(=O)/C(=C\c3ccccc3)C2)cc1	59.5	104.7	/	64.3	.	51.7
Cc1sc2ncnc(Nc3ccccc3)c2c1C	.	.	.	.	.	.
COc1cc(OC)c(C#N)c(S(=O)(=O)Cc2ccccc2)c1	.	.	.	.	.	.
O=C(CSc1nnc(NC(=O)C2CC2)s1)NCc1ccccc1Cl	.	.	/	.	.	.
CCN1C/C(=C\c2cccc([N+](=O)[O-])c2)C(=O)/C(=C/c2cccc([N+](=O)[O-])c2)C1	97	105	.	94	-57	.
O=C(Nc1ccc(NC(=O)c2cc3ccccc3o2)cc1)c1ccc2c(c1)OCCO2	.	77.7	.	.	.	.
COc1ccc(C(=O)c2ccc(Cl)c([N+](=O)[O-])c2)cc1	.	.	.	64	.	.
O=C(N/N=C/c1ccccc1O)c1cccc(C(F)(F)F)c1	.	.	52.5	.	.	.
O=c1cc(CN2CCN(c3ccccc3)CC2)c2ccccc2o1	.	.	/	.	.	.
Cc1cccc(NS(=O)(=O)c2nnc(NC(=O)C3CCCCC3)s2)c1	.	.	/	.	.	.
CN(C)CCC(=O)N1C/C(=C/c2ccccc2)C(=O)/C(=C\c2ccccc2)C1	92	109	/	95	-71	95
COc1ccc2ccccc2c1/C=N/Nc1ccc(Cl)c(C(=O)O)c1	.	.	/	.	.	.
CC(C)(C)n1nnnc1C(c1ccccc1)N1CCN(c2ncccc2C(F)(F)F)CC1 (stereo not drawn)	.	/	/	/	/	.
Cn1cc(Cl)c(C(=O)N/N=C/c2ccc3c4c(cccc24)CC3)n1	.	.	/	.	.	67
C#CCOCC1CN(C)C(=O)O1 (stereo not drawn)	.	.	/	.	.	.
COc1ccc(N2CC(C(=O)N3CCN(S(=O)(=O)c4ccc(F)c(F)c4)CC3)CC2=O)c(OC)c1 (stereo not drawn)	.	.	/	.	.	.
CCCCCCCCCCCCCCCC[N+](C)(C)Cc1ccc(F)cc1	.	105	/	.	.	54
O=C(NC(Nc1nc2ccc([N+](=O)[O-])cc2s1)(C(F)(F)F)C(F)(F)F)c1ccccc1Cl	.	65.2	.	.	-53.0	.
Cc1ccc(C(=O)c2cc([N+](=O)[O-])ccc2N2CCOCC2)cc1	.	51.9	.	.	.	.
O=C(O)CSc1cc(NS(=O)(=O)c2ccc(Br)cc2)c2ccccc2c1O	.	.	/	91	.	48
CCOC(CNC(=O)C(=O)Nc1cc2c3c(c1)CCN3C(=O)CC2)OCC	.	.	/	.	.	.
C=CCNc1ncnc2c1ncn2[C@H]1CN(Cc2ccc(F)cc2)C[C@@H](CO)O1	.	.	/	.	.	.
CSCCC(c1nnnn1C1CCCC1)N1CCN(C/C=C/c2ccccc2)CC1 (stereo not drawn)	.	.	/	.	.	.
CCOC(=O)N1CCN(S(=O)(=O)/C=C/c2ccccc2)CC1	.	.	.	.	.	.
Cc1ccc2cc(NC(=O)c3cccc(F)c3)ccc2n1	.	.	.	.	.	46.3
c1cc2c(cc1C1CCCCC1)c1c3n2CCCNC3CCC1 (stereo not drawn)	.	104	.	.	.	.
